Assay results from PubChem BioAssay AID1159580 (chemical genetic matrix, 2015).
Several values for one entry are separate records, joined by “and”; a condition that tells them apart may be missing. Equal entries are not always repeated. Screen size: about 5,500 compounds; about 2,000 (36%) were called active. Another 18% or so got no clear call; they are omitted. Cut-off read from the data, not from the text of the source: active = normalized growth mostly below about 0.91 (no sharp cut-off); inconclusive = no clear call, values can overlap the other calls; inactive = mostly above about 0.92. The list shows a part of the results.

Experiment: chemical genetic growth profiling, strain panel (AID 1159580);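 note: tested at 20 µM; growth read once vehicle control cultures reached saturation at 30 °C; 1 = growth at the plate median or of vehicle wells; lower values mean less growth of the strain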
Conditions: S. cerevisiae deletion strains, growth OD

Measured: normalized growth

CC(C)c1c(O)ccc2c1CCC1[C@@](C)(C=O)CCC[C@]21C (stereo not given in full)
active: locus YAL030W, strain snc1, active compounds read low 0.79 | locus YBL061C, strain skt5, active compounds read low 0.833 | locus YBR009C, strain hhf1, active compounds read low 0.476 | locus YBR021W, strain FUR4, active compounds read low 0.476 | locus YBR023C, strain chs3, active compounds read low 0.821 | locus YBR229C, strain ROT2, active compounds read low 0.713 | locus YBR231C, strain swc5, active compounds read low 0.722 | locus YCL011C, strain gbp2, active compounds read low 0.783 | locus YCL016C, strain dcc1, active compounds read low 0.803 | locus YCL029C, strain bik1, active compounds read low 0.52 | locus YDL035C, strain GPR1, active compounds read low 0.425 | locus YDL074C, strain BRE1, active compounds read low 0.12 | locus YDL101C, strain DUN1, active compounds read low 0.517 | locus YDL185W, strain tfp1, active compounds read low 0.469 | locus YDL192W, strain arf1, active compounds read low 0.246 | locus YDR101C, strain arx1, active compounds read low 0.631 | locus YDR137W, strain rgp1, active compounds read low 0.237 | locus YDR159W, strain sac3, active compounds read low 0.54 | locus YDR162C, strain NBP2, active compounds read low 0.171 | locus YDR195W, strain ref2 0.431 | locus YDR297W, strain sur2, active compounds read low 0.772 | locus YDR318W, strain mcm21, active compounds read low 0.35 | locus YDR388W, active compounds read low 0.732 | locus YDR392W, strain spt3, active compounds read low 0.415 | locus YDR502C, strain sam2, active compounds read low 0.35 | locus YEL003W, strain gim4, active compounds read low 0.834 | locus YER016W, strain bim1, active compounds read low 0.789 | locus YER110C, active compounds read low 0.853 | locus YER155C, strain BEM2, active compounds read low 0.0936 | locus YER167W, strain BCK2, active compounds read low 0.336 | locus YGL078C, strain dbp3, active compounds read low 0.886 | locus YGL086W, strain mad1, active compounds read low 0.274 | locus YGL248W, strain PDE1, active compounds read low 0.36 | locus YGR078C, strain PAC10, active compounds read low 0.303 | locus YGR135W, strain pre9, active compounds read low 0.601 | locus YGR252W, strain gcn5, active compounds read low 0.248 | locus YHR030C, strain SLT2, active compounds read low 0.756 | locus YHR079C, strain IRE1 (second series), active compounds read low 0.579 | locus YHR079C, strain IRE1, active compounds read low 0.791 | locus YHR094C, strain hxt1, active compounds read low 0.392 | locus YHR129C, strain ARP1, active compounds read low 0.143 | locus YHR200W, strain rpn10, active compounds read low 0.578 | locus YIL066C, strain RNR3, active compounds read low 0.303 | locus YIL073C, strain SPO22, active compounds read low 0.554 | locus YIL125W, strain kgd1, active compounds read low 0.621 | locus YIR030C, strain dcg1, active compounds read low 0.607 | locus YJL095W, strain BCK1 (second series), active compounds read low 0.35 | locus YJL095W, strain BCK1, active compounds read low 0.0842 and 0.826 | locus YJL129C, strain trk1, active compounds read low 0.505 | locus YJL134W, strain LCB3, active compounds read low 0.729 | locus YJL164C, strain tpk1, active compounds read low 0.578 | locus YJL166W, strain qcr8, active compounds read low 0.643 | locus YJL168C, strain set2, active compounds read low 0.921 | locus YJL187C, strain SWE1 (second series), active compounds read low 0.346 | locus YJR075W, strain HOC1, active compounds read low 0.482
inactive: locus YAL021C, strain ccr4, active compounds read low 0.984 | locus YAL026C, strain drs2, active compounds read low 0.93 | locus YBR171W, strain sec66, active compounds read low 0.97 | locus YBR279W, strain paf1, active compounds read low 0.955 | locus YCL061C, strain MRC1, active compounds read low 1 | locus YCL069W, strain vba3, active compounds read low 1.01 | locus YCR088W, strain abp1, active compounds read low 0.996 | locus YDL005C, strain med2, active compounds read low 1.01 | locus YDL040C, strain nat1, active compounds read low 1.01 | locus YDR001C, strain nth1, active compounds read low 1.01 | locus YDR069C, strain doa4, active compounds read low 0.923 | locus YDR334W, strain swr1, active compounds read low 1.01 | locus YDR335W, strain msn5, active compounds read low 0.987 | locus YEL037C, strain rad23, active compounds read low 1 | locus YEL061C, strain CIN8 (second series), active compounds read low 0.99 | locus YER111C, strain swi4, active compounds read low 0.999 | locus YER155C, strain BEM2 (second series), active compounds read low 1 | locus YFR010W, strain ubp6, active compounds read low 1 | locus YGL167C, strain pmr1, active compounds read low 0.945 | locus YGL173C, strain kem1, active compounds read low 1.01 | locus YGL227W, strain vid30, active compounds read low 0.997 | locus YGL240W, strain doc1, active compounds read low 0.926 | locus YGL253W, strain hxk2, active compounds read low 0.96 | locus YHR013C, strain ard1, active compounds read low 1.14 | locus YHR142W, strain chs7, active compounds read low 0.899 | locus YJL092W, strain hpr5, active compounds read low 0.995 | locus YJL115W, strain asf1, active compounds read low 1.02 | locus YJL154C, strain vps35, active compounds read low 1.02 | locus YJR066W, strain TOR1, active compounds read low 0.826 | locus YKL009W, strain mrt4, active compounds read low 0.998
